Assay outcomes: PubChem BioAssay, The Scripps Research Institute Molecular Screening Center
ssDAF-12 act: activators of S. stercoralis DAF-12 nuclear receptor; HEK293 ssDAF-12/GRIP1 lit1-tk-luc reporter, luminescence; % of 3 µM dafachronic acid response; actives 1% (n = 370,000); AID 652126; activation, % at 6.8 µM;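 active = activation above the mean over all tested compounds plus 3 SD, cut at about 0.9% in these data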;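 also: 0% = DMSO-only wells and 100% = 3 µM delta7-dafachronic acid wells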
DAX1 inh-1: inhibits human nuclear receptor DAX1. P51843. actives 0.99% (n = 340,000). HEK293 Gal4-DAX1 luciferase reporter, luminescence. inhibition, % at 6.75 µM;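 active = inhibition above the mean over all tested compounds plus 3 SD, cut at about 4.2% in these data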;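 also: 0% = DAX1-transfected cells with DMSO and 100% = empty-vector control cells with DMSO; inhibition shows as a rise in luminescence from relieved DAX1 repression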
Target sequence (P51843 207-470 limits assumed): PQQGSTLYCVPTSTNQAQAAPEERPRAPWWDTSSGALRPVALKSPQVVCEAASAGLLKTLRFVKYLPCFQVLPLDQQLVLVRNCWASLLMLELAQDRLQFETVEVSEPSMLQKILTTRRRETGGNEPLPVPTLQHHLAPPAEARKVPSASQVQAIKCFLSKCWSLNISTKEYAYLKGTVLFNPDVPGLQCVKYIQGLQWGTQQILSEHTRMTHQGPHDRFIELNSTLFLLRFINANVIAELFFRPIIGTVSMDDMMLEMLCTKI
DAX1 inh-2: DAX1 (NR0B1) inhibition, primary screen | HEK293T StAR-luciferase reporter, SF-1/DAX-1 repression relief | inhibition, % at 6.8 µM | actives 1.1% (n = 370,000) | AID 652010;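 active = inhibition above the mean over all tested compounds plus 3 SD, cut at about 3.6% in these data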;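 also: 0% = DAX-1 cells with DMSO and 100% = cells lacking DAX-1 with DMSO; higher inhibition means more luminescence from relief of DAX-1 repression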
hcDAF12 agonist: activators of H. contortus DAF-12 nuclear receptor. HEK293 hcDAF-12 lit1-tk-luc reporter, luminescence; 0% DMSO, 100% Δ7-dafachronic acid. activation, % at 6.8 µM. actives 1.4% (n = 370,000). AID 652067;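 active = activation above the mean of all tested compounds plus 3 SD, cut at about 5.5% in these data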;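 also: 100% = response to 3 µM Δ7-dafachronic acid high control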
hgDAF12 agonist: activates the H. glycines DAF-12 receptor ligand-binding domain | HEK293 GAL4-hgDAF12 UAS-luciferase reporter, agonist luminescence; normalized to butyrate control | activation, % at 6.8 µM | actives 1.8% (n = 370,000) | AID 687014;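 active = activation above a cutoff set at the mean of all screened compounds plus 3 SD, cut at about 10% in these data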;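 also: 0% = DMSO wells and 100% = sodium butyrate wells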
SMARCA2 activ: SMARCA2 function activation, primary screen; MG213 cells, MMTV-luciferase reporter, dexamethasone, overnight; activation, % at 9.1 µM; actives 1% (n = 370,000); AID 652017; in the data active = activation above about 7.8%;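 also: 0% = vehicle wells and 100% = reference activator wells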
* marks the source's active call; other numbers are inactive results; / = not tested or not shown. Only some compounds are listed: those with a hit (about 4.8% of all), similar ones and a draw of the others.

SMILES	ssDAF-12 act	DAX1 inh-1	DAX1 inh-2	hcDAF12 agonist	hgDAF12 agonist	SMARCA2 activ
CCOc1ccc(/C=C2\SC(=S)N(CC(=O)NCCCN3CCOCC3)C2=O)cc1	-0.6	1.6	0.1	0.4	8.2	2.5
O=C1C(=Cc2cccn2-c2ccccc2)C(=O)c2ccccc21	1.0*	-1.0	0.2	2.2	5.2	0.1
CCc1nc2c(OCc3ccc(Cl)cc3)cccn2c1N(C)C(=O)c1ccccc1F	-1.9	/	-2.0	-2.5	-1.3	-0.3
Cc1cc(NC(=O)CSCC(=O)Nc2cc(C(F)(F)F)ccc2N2CCCCC2)no1	0.1	0.1	1.6	6.0*	5.3	-4.7
CCc1cccc(NC(=O)CCC(=O)N2CCSc3ccccc32)c1	-1.4	-0.6	-1.4	-1.9	0.1	0.1
CC(Oc1ccc(Br)cc1)C(=O)NCC(C)(C)N1CCOCC1 (centres undefined)	-0.8	-0.1	-0.2	-1.9	-4.2	3.4
O=C(Nc1ccc(F)c(Cl)c1)c1ccc2c(c1)OCO2	0.3	2.6	2.3	6.2*	10.7*	3.5
O=C(Nc1ccc(Cl)cc1)c1ccc(OCC2CCCO2)cc1 (centres undefined)	-0.9	-1.7	0.0	-0.1	12.6*	-0.2
C=Cn1cc[n+](CC(=O)c2cccs2)c1	0.4	-0.6	-0.2	5.6*	1.2	1.1
Cc1ccccc1-c1nc(-c2cccnc2)no1	0.8	1.9	0.2	6.1*	10.5*	1.5
CN(C)c1ccc(/C=C2\CCC/C(=C\c3ccccc3)C2=O)cc1	-0.9	-1.1	-0.6	3.0	1.9	-2.7
Cc1ccc(-n2c(CSc3nc(C)cc(C)n3)nnc2SCC(=O)NCc2ccco2)cc1	0.9*	-0.3	0.8	5.6*	3.5	0.3
O=C1c2ccccc2NC(c2ccc3c(c2)OCO3)N1O (centres undefined)	0.0	2.1	0.6	4.1	8.6	3.7
CC(=O)Nc1ccc(CNc2ncnc3ccc(-c4c(C)noc4C)cc23)cc1	1.2*	3.8	1.7	6.3*	-0.8	-0.8
Cc1n[nH]c(=O)nc1Nc1ccc(O)cc1	-0.9	-0.8	-0.1	-0.6	-1.3	0.6
CCOC(=O)c1c(CC(C)C)csc1NC(=O)COC(=O)c1cnc(C)cn1	-0.4	-0.8	2.7	1.6	1.5	-4.4
CCOc1ccc(-c2noc(CCC(=O)O)n2)cc1	-3.3	-2.5	-4.2	-7.4	-15.4	-5.2
O=c1[nH]c(NCCO)nc2c1C1(CCCC1)Cc1ccccc1-2	-1.0	0.6	-0.2	-1.0	0.1	-4.0
Cc1cccc(C(=O)OCC(=O)NC23CC4CC(CC(C4)C2)C3)c1O	-0.3	0.9	0.7	-0.1	5.9	2.9
C=CCNC(=O)NC(=O)COC(=O)CNS(=O)(=O)c1ccc(F)c(F)c1F	-1.1	5.2*	-0.5	-0.1	-0.6	1.5
C=C1SC(Nc2c(C)cccc2C)=NC12CCCCC2	-1.0	/	0.1	-1.0	-1.3	4.8
COc1ccc(-c2nc(CSCC(=O)N3CCN(C)CC3)c(C)o2)cc1OC	-0.7	6.1*	-0.4	-0.5	-2.6	-0.9
c1ccc2[nH]c(CNc3nc(N4CCOCC4)nc4c3ncn4-c3ccsc3)nc2c1	-3.1	/	/	-5.8	-9.2	/
COc1cc(OC)cc(C(=O)Nc2ccc(CN3CCCCC3)cc2)c1	-1.8	-0.4	0.1	0.1	0.5	-1.5
COc1ccc2nc(NC(=O)c3ccccc3C(=O)O)sc2c1	0.0	-0.5	0.6	5.7*	2.8	2.6
SMILES	ssDAF-12 act	DAX1 inh-1	DAX1 inh-2	hcDAF12 agonist	hgDAF12 agonist	SMARCA2 activ
O=C(O)c1ccc(Oc2nc3ccccc3s2)cc1	1.2*	1.8	2.1	5.3	7.6	-0.7
COC(=O)c1ccc(OCCOc2ccc(C(=O)OC)cc2)cc1	-0.8	0.1	0.2	-0.7	-0.8	1.5
Cc1ccc(-c2nc3cc(C)c(Br)c(C)n3c2Cc2ccccc2)cc1	0.5	/	0.9	5.6*	9.6	6.4
O=C(Nc1cccc(-c2nc3ncccc3o2)c1)c1cc2ccccc2o1	-1.1	-1.7	-1.1	-1.5	-1.3	3.1
CCOC(=O)c1ccc(N2C(=O)CC(Sc3nc(C)cc(C)n3)C2=O)cc1 (centres undefined)	-1.3	0.5	-0.4	-1.3	-0.9	-3.1
O=C1Nc2ccccc2N=C(c2ccc3c(c2)OCO3)C1N(C(=O)c1ccc2ccccc2c1)C1CC1 (centres undefined)	0.0	/	3.6	5.6*	11.1*	0.5
O=C(O)C(CO)N=Cc1c(O)c2ccccc2oc1=O (centres undefined)	-1.2	0.7	-0.1	-0.6	-1.0	0.4
CCc1ccc(Nc2nnc(SCC(=O)Nc3sccc3C(N)=O)s2)cc1	-1.3	-0.8	-0.2	1.9	7.8	1.2
CC1CCN(S(=O)(=O)c2cn(CC(=O)Nc3cccc(C#N)c3)cn2)CC1	-1.3	-0.3	0.0	-1.0	-0.6	-1.3
CCn1c(CSCc2ccc(C)cc2)n[nH]c1=S	-1.1	0.2	-0.2	-0.8	-1.4	-1.2
COc1cc(NC(=O)CC(C)C)ccc1NC(=O)c1ccco1	-1.0	4.4*	2.3	0.4	4.6	5.8
CCN1CCN(Cc2ccc(NC(=O)Nc3ccccc3OC)cc2)CC1	0.0	1.9	1.2	4.9	11.7*	4.6
COc1ccc(-c2c(C(=O)c3ccccc3)[nH]c(N)c2C(=O)NCCc2c[nH]c3ccccc23)cc1	-0.1	/	-0.2	0.1	12.3*	0.3
COc1ccc(NC(=O)c2ccc(COCC(F)(F)C(F)F)cc2)cc1OC	-1.7	-0.8	-0.6	-3.4	-5.1	-2.9
c1cnc(Sc2ccc3nnnn3n2)nc1	1.3*	1.0	-0.5	-0.7	1.7	-0.4
CCOc1ccc2nc(/N=C/c3c(C)[nH]n(-c4ccccc4)c3=O)sc2c1	0.9*	3.6	1.6	2.0	4.2	0.7
Cc1cc(C)c2sc(N(CCN(C)C)C(=O)c3cc(Cl)sc3Cl)nc2c1	-1.2	-0.8	0.2	-2.4	-1.7	-2.2
Cc1nc2ccc([N+](=O)[O-])cc2nc1C	-1.2	1.8	1.0	-1.4	-1.8	-2.4
CCOC(=O)c1sc2nc3c(cc2c1N)C(=O)CC(C)(C)C3	-1.1	4.4*	0.9	-1.9	1.4	2.2
Cc1cc(C)c(C#N)c(SCC2COc3ccccc3O2)n1 (centres undefined)	-1.1	-0.2	-0.1	-1.5	-0.5	-1.8
CC(C)(Oc1ccc(Cl)cc1)C(=O)NC1=NN(c2ccccc2)C(=O)C1	-1.4	-0.1	-0.3	0.8	-2.1	7.0
O=C(c1cc(-c2ccc(F)cc2)on1)N1CCCC1	-0.9	0.8	2.5	3.5	13.1*	7.0
